Measured values published in PubChem BioAssay AID1851 (National Center for Advancing Translational Sciences (NCATS), 2009).
Values joined by “and” are separate entries in the source; they are usually repeats but may differ in a detail not shown here. Identical values can stand only once. Screen size: about 16,000 compounds; about 2,600 (16%) were called active. About 20% were inconclusive and are not listed. Calls come from the whole dose curve; as a rule, active = well fitted curve in the direction sought with a large enough effect; inconclusive = small, poorly fitted or top-dose-only effect, or effect the other way; inactive = no such curve, though single readings can be large or run the other way. The entries come from a sample that favours actives as a whole. Where a structure was tested more than once in an assay, its records may differ in their call.

Molecular target: Cytochrome P450 2D6 (Homo sapiens) (UniProt P10635)
Sequence (P10635 whole entry, looked up): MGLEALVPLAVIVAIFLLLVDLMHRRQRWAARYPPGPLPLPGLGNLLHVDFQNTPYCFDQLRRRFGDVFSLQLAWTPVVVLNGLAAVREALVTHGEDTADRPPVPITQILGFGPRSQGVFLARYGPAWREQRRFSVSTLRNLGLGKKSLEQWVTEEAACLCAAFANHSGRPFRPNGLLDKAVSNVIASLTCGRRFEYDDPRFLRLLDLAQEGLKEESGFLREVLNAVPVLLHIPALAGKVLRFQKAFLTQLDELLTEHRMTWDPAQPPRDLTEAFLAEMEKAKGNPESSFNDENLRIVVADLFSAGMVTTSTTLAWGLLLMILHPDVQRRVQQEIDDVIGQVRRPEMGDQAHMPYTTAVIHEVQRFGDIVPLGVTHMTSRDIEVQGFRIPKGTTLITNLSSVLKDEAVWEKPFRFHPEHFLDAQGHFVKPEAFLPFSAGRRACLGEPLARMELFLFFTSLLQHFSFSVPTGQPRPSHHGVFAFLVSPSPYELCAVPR
Assay: Cytochrome panel assay with activity outcomes
Conditions: recombinant CYP, pro-luciferin dealkylation, luminescence, p450-cyp2d6; series mostly up to 57.1 µM; activity, negative = inhibition: at the top concentration
Method: The P450 gene superfamily is involved in the metabolism and clearance of xenobiotics. This assay used various human CYP P450 isozymes to measure the dealkylation of various pro-luciferin substrates to luciferin. The luciferin is then measured by luminescence after the addition of a luciferase detection reagent. Pro-luciferin substrate concentration in the assay was equal to its KM for its CYP P450 isozyme. Inhibitors and some substrates limit the production of luciferin, and decrease measured luminescence.
NCGC Assay Protocol Summary:
1, Reagent, 2 uL, Isozyme and Pro-Luciferin
2, Library compounds, 23 nl, 40 uM to 0.24 nM dilution series
3, Controls, 23 nl, Isozyme specific inhibitor
4, Reagent, 2 uL, NADPH regeneration solution
5, Incubation time, 60 min, Isozyme specific temperature
6, Reagent, 4ul, Detection reagent
7, Incubation time, 20 min, Isozyme specific temperature
8, Detection, 1 sec, ViewLux luminescent read
The luciferase-based P450-GloTM Screening Systems were obtained from Promega (Madison, WI) for CYP 1A2 (V9770), CYP 2C9 (V9790), CYP2 C19 (V9880), CYP 2D6 (V9890), and CYP 3A4 Luciferin-PPXE (V9910) and were adapted for 1,536-well microplates and an automated protocol. The control compounds furafylline for 1A2 (F124), sulfaphenazole for CYP 2C9 (S0758), ketoconazole for CYP 2C19 (K1003), quinidine for 2D6 (Q3625), and ketoconazole for 3A4 (K1003) were purchased from Sigma Aldrich (St. Louis, MO). Recombinant P450 enzymes were obtained from baculovirus constructs expressed in insect cells (BD/Gentest).
Medium-binding white solid Kalypsys plates used. Mixtures kept on ice. 1A2: 10 nM 1A2, 100 uM Luc-ME, 100 mM KPO4; 2C9: 10 nM 2C9, 100 uM Luc-H, 25 mM KPO4; 2C19: 5 nM 2C19, 10 uM Luc-H EGE, 50 mM KPO4; 2D6: 5 nM 2D6, 30 uM Luc-ME EGE, 100 mM KPO4; 3A4: 10 nM, 25 uM Luc-PPXE. All amounts are reflected in their final concentration, working concentration is 2x.
NADPH regeneration solution: 1.3 mM NADP+, 3.3 mM glucose-6-phosphate, 3.3 mM MgCl2, 0.4 U/mL glucose-6-phosphate dehydrogenase for all isozymes, 200 mM KPO4 for 3A4. Mixture prepared at RT but kept on ice during automated run.
RT incubation in auxilliary plate hotel for 1A2, 2D6, and 3A4; 37C for 2C9 and 2C19.
Keywords: P450, CYP1A2, CYP2C19, CYP2C9, CYP2D6, CYP3A4, Luciferase, MLSMR, MLSCN, NIH Roadmap, qHTS, NCGC
% is set by controls: 0 for no effect and ±100 for the full control effect.

SMILES	activity, negative = inhibition	AC50
CN(N=O)C(=O)N[C@H]1[C@@H](O)[C@H](O)[C@H](CO)O[C@@H]1O	-1.92% [at 25.6 µM] (inactive)	–
CCC1(CCSC(=N)N)C(=O)NC(=O)NC1=O	12.5% [at 11.4 µM] (inactive)	–
c1ccc(N2CC[C@@]3(CCCNC3)C2)nc1	-1.61% (inactive)	–
C[C@@H]1O[C@H](O[C@@H]2C[C@@H](O)[C@]3(CO)[C@H]4[C@H](O)C[C@]5(C)[C@@H](C6=CC(=O)OC6)CC[C@@]5(O)[C@@H]4CC[C@]3(O)C2)[C@@H](O)[C@H](O)[C@H]1O	–	0.0501 µM (active)
Cc1ccc(C2(c3ccc(C)c(O)c3C)CCN(C)CC2)c(C)c1O	-18.9% [at 11.4 µM] (inactive)	–
COC[C@H]1OC(=O)c2coc3c2[C@@]1(C)C1=C(C3=O)[C@H]2CCC(=O)[C@@]2(C)C[C@H]1OC(C)=O	-0.794% (inactive)	–
CCCCc1nc2ccccc2c(=O)n1-c1ccc(Cl)cc1[N+](=O)[O-]	8.42% (inactive)	–
O=C(Nc1ccc(Cl)cc1C(=O)c1ccccc1Cl)c1ccco1	18.6% (inactive)	–
CC(=O)OC1=CC2=CC[C@H]3[C@H]4CCC(=O)[C@@]4(C)CC(=O)[C@]3(S)[C@]2(C)CC1	0.557% [at 11.4 µM] (inactive)	–
CC(=O)NCCc1c[nH]c2ccccc12	1.29% (inactive)	–
CC(C)NP(=O)(NC(C)C)OP(=O)(NC(C)C)NC(C)C	10.5% (inactive)	–
CCN(CC)C(=O)N[C@@H]1C[C@H]2c3cccc4[nH]cc(c34)C[C@@H]2N(C)C1	–	15.8 nM (active) and 10 nM (active)
C[C@H](N[C@@H](C)CCc1ccccc1)[C@H](O)c1ccc(O)cc1	–	2 µM (active)
C[N+](C)(C)[C@H](Cc1c[nH]c(=S)[nH]1)C(=O)O	-8.35% [at 11.4 µM] (inactive)	–
Cc1ccccc1OCCN=Cc1c(O)n(C)c(=O)n(C)c1=O	-8.35% (inactive)	–
C[C@@]12CC[C@@H]3c4ccc(O)cc4C[C@H](CCCCCCCCCS(=O)CCCC(F)(F)C(F)(F)F)[C@H]3[C@@H]1CC[C@@H]2O (stereo not given in full)	-5.58% (inactive)	–
Cc1cc(Cc2cc(C)c(N)cc2N)c(N)cc1N	-18.6% [at 11.4 µM] (inactive)	–
Cc1ccc(N2C(=O)/C(=C/N3CCN(C(=O)c4ccco4)CC3)C(=O)NC2=S)cc1C	–	0.0282 µM (active)
NS(=O)(=O)c1ccc(-c2ccc([As](=O)(O)O)cc2)cc1	16.2% [at 11.4 µM] (inactive)	–
Cc1o[nH]c(=O)c1C[C@H](N)C(=O)O	–	inactive and 15.8 µM (active)
c1cc(CN2CCC3(CCNCC3)CC2)ccn1	10.6% (inactive)	–
CCn1cc(C(=O)O)c(=O)c2cc3c(cc21)OCO3	2.37% [at 25.6 µM] (inactive)	–
O=C(O)CN1CCN(CC(=O)O)CC(=O)[O][Hg][O]C(=O)C1	–	3.16 µM (active)

SMILES	activity, negative = inhibition	AC50
O=C(Nc1ccc(F)cc1F)c1cccnc1Oc1cccc(C(F)(F)F)c1	9.56% (inactive)	–
CC(C)[C@@]1(NC(=O)[C@@H]2C[C@H]3c4cccc5[nH]cc(c45)C[C@@H]3N(C)C2)O[C@]2(O)[C@H]3CCCN3C(=O)CN2C1=O	-18.7% [at 25.6 µM] (inactive)	–
Oc1ccc2c3c1O[C@H]1c4c(c5ccccc5n4Cc4ccccc4)C[C@]4(O)[C@H](C2)N(CC2CC2)CC[C@@]314	–	inactive
CCN1C[C@]2(C)CC[C@@H](O)[C@]34[C@@H]5CC6[C@@H](OC)C[C@@](O)([C@H]5[C@@H]6O)[C@@H](C[C@@H]23)[C@H]14	3.37% (inactive)	–
CCOC(=O)N(c1ccccc1)P1(=S)OCCO1	4.06% (inactive)	–
Cc1ccc(N(C)C(=O)Oc2cccc3ccc(C)nc23)cc1	-3.13% (inactive)	–
CCCn1c(=O)c2[nH]c(C3CCCC3)nc2n(CCCOC(=O)c2ccc(S(=O)(=O)F)cc2)c1=O	-2.07% (inactive)	–
Fc1ccccc1CCNCc1cccc(Cl)c1Cl	–	0.0794 µM (active)
CN1CCc2cc3c(cc2[C@@H]1O)OCO3	–	7.94 µM (active)
COc1ccc2[nH]cc(CCN)c2c1	-16.5% (inactive)	–
CCSCC[C@H](N)C(=O)O	2.98% [at 11.4 µM] (inactive)	–
COc1ccn(C)c(=O)c1C#N	-5.47% [at 25.6 µM] (inactive)	–
N[C@@H](Cn1oc(=O)[nH]c1=O)C(=O)O	4.45% (inactive)	–
NCCP(=O)(O)O	19.4% [at 11.4 µM] (inactive)	–
O=C(C[n+]1ccc2ccccc2c1)c1ccc2ccc3ccccc3c2c1	–	0.794 µM (active)
Oc1cccc2cccnc12	8.63% [at 11.4 µM] (inactive)	–
CC(O)(CS(=O)(=O)c1cccc(C(F)(F)F)c1)C(=O)Nc1cccc(C(F)(F)F)c1 (stereo not given)	-12.4% (inactive)	–
Clc1cc(I)cc(Cl)c1NC1=NCCN1	–	3.98 µM (active)
Clc1cncc(N2CCNCC2)n1	-5.59% (inactive)	–
Clc1ccccc1-c1cncnc1NCCc1cnc[nH]1	–	3.98 µM (active)
CCCN(CCC)CCc1c[nH]c2ccc(C(N)=O)cc12	–	39.8 µM (active)
CC(=O)O[C@H]1CC[C@@]2(C)[C@@H](CC[C@H]3[C@H]2CC(=O)[C@@]2(C)[C@@H]3C[C@H]3CC(C)=CC(=O)[C@H]32)C1	2.72% [at 11.4 µM] (inactive)	–
